Consider one compound from PubChem BioAssay AID602468 (The Scripps Research Institute Molecular Screening Center, 2012).

For the assay, the system named is Neuro-2A. Put plainly: cysteine-reactive anti-target inhibition count, late-stage follow-up, selectivity assay for PME-1 inhibitor project, gel-based competitive ABPP, fluorescence, MBM, Neuro-2A (AID 602468). Conditions: MBM or Neuro-2A, in situ; series mostly up to 0.25 µM.

Active and inactive are the calls of the source. The rule behind the calls is not given here.

`CC[C@@]1(c2ccc(C)cc2)C(=O)N(C(=O)OC(C)C)N1C(=O)OC(C)C`: the compound was classed as inactive.
